FBW7 activator: FBW7 E3 ligase activators, primary screen, biochemical, AlphaScreen, human; hit rate 0.13% among 650,000; AlphaScreen FBW7–phospho-cyclin E peptide binding, activator screen; F-box/WD repeat-containing protein 7 (Homo sapiens), Q969H0; normalized activity (activation), % at 26.1 µM; in the data active = normalized activity above about 1.9%;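 also: purified mutant Fbw7 with reduced substrate affinity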
TEAD-YAP inh: TEAD-YAP interaction inhibition, primary screen, TEAD-YAP interaction inhibitor project, luminescence, HEK-TIYL cells. inhibition, % at 9.12 µM. AID 1259422, 2018. TEAD-Gal4/YAP UAS-luciferase luminescence. hit rate 1.4% among 640,000; in the data active = inhibition above about 32%;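 also: 0% = median of test compound wells and 100% = reference inhibitor wells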
MITF primary: MITF inhibitors, primary screen, biochemical, AlphaScreen, human; Microphthalmia-associated transcription factor (Homo sapiens), O75030; AlphaScreen MITF homodimerization, bead proximity signal; inhibition, % at 2.6 µM; hit rate 0.91% among 650,000; in the data active = inhibition above about 50%;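 also: 0% = vehicle wells with protein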
GPR151 ag: activators of human GPR151, primary screen, cell-based, PathHunter beta-arrestin, luminescence. PathHunter beta-arrestin GPR151 cells. G-protein coupled receptor 151 (Homo sapiens), Q8TDV0. hit rate 1% among 650,000. activation, % at 11.2 µM. AID 1508602, 2020; in the data active = activation above about 4.9%;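 also: 0% = median of compound wells and 100% = cells with positive control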
Target sequence (Q8TDV0 whole entry, looked up): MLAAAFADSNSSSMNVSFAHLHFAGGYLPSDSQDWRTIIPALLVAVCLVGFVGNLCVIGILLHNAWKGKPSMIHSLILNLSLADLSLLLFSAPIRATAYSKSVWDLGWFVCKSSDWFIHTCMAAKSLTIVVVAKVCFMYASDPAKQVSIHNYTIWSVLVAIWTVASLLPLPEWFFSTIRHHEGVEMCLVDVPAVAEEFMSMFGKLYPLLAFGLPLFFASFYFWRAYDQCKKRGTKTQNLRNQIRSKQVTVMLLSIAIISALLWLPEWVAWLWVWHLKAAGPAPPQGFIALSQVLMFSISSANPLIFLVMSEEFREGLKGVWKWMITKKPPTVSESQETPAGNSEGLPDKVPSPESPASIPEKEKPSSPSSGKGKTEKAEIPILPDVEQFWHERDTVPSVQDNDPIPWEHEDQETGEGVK
GPR151 conf act: GPR151 activators, triplicate retest, confirmation, cell-based, PathHunter beta-arrestin, luminescence | activation, % at 11.2 µM | shares compounds with GPR151 ag | GPR151 PathHunter beta-arrestin cells, 90 min; % of EA-reagent control over plate median | 6,700 tested, under 10 active;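 active = mean percent activation across replicates above the confirmation screen cutoff of 4.91%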
GPR119 ag: GPR119 activators in beta-arrestin cells, counter-screen for GPR151 activator project, cell-based, PathHunter beta-arrestin, luminescence, triplicate | 90 min; 0 = compound-well median, 100 = enzyme-acceptor control | hit rate 0.3% among 6,700 | shares compounds with GPR151 ag | activation, % at 11.2 µM;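 active = mean percent activation in the counterscreen above 29.09%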;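 also: counterscreen on off-target GPR119 to flag nonselective hits from the GPR151 activator screen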
* hit, by the source's call; · = no result given; ! = repeats disagree. Only some compounds are listed: those with a hit (about 3.4% of all), similar ones and a draw of the others.

SMILES	FBW7 activator	TEAD-YAP inh	MITF primary	GPR151 ag	GPR151 conf act	GPR119 ag
CCC(=O)Nc1nnc(SCC(=O)Nc2cccc(Cl)c2)s1	1	1	14	8.8*	-1	-11
Cc1ccccc1OC1=NS(=O)(=O)c2cc([N+](=O)[O-])ccc21	0	9	11	8.6*	0	-8
O=C(CSc1nnc(-c2ccccc2O)o1)N1CCc2ccccc21	0	7	6	6.3*	0	1
CC(C)n1cnc2c(Nc3ccccc3)nc(-c3cccc(N)c3)nc21	0	13	6	-1	·	·
COc1ccc(C2CC(C(F)(F)F)n3nc(C(=O)Nc4ccc5c(c4)CCC5)cc3N2)cc1 (stereo not given)	0	-5	2	0	·	·
Nc1cc(=O)[nH]c(SCC(=O)N2CCN(C(c3ccccc3)c3ccccc3)CC2)n1	0	4	-5	9.4*	-1	-9
Cc1ccc(C(=O)N2CCN(Cc3ccc4c(c3)OCO4)CC2)o1	0	2	5	10*	0	-12
CCCCCCc1cc2cc(C(N)=O)c(=Nc3ccc(C)cc3)oc2cc1O	0	-1	-12	1	·	·
CNC(=O)c1c(NC(=O)COc2cccc(C)c2C)sc2c1CCCC2	0	-7	0	5.2*	0	1
O=C(NC1CCCCC1)c1ccc(-n2cccc2)cc1	0	-44	19	5.8*	0	-3
CCN(CC)c1ccc(/C=N/NC(=O)c2cc(C)[nH]n2)c(O)c1	0	-17	-45	0	·	·
CCOc1ccc(C2C(C#N)=C(N)Oc3c2c(C)nn3-c2ccccc2)cc1OC (stereo not given)	0	-8	19	6.4*	0	-5
Cc1ccc(N2C(=O)CC(Sc3nc(C)cc(C(F)(F)F)c3C#N)C2=O)cc1 (stereo not given)	0	-10	18	-3	·	·
COC(=O)C(CCCCNC(=O)c1ccccc1)NC(=O)c1ccccc1 (stereo not given)	0	3	6	0	·	·
CN(CCO)C(=O)c1cc(COc2cccc3cnccc23)on1	0	-5	19	6.7*	1	-3
CCOCCCNC(=O)c1ccc(OC(C)=O)cc1	0	-2	13	6.8*	0	-16
C=CCn1c(=O)c2ccccc2n2c(SCC(=O)Nc3ccccc3C(=O)OC)nnc12	0	1	-7	5.0*	0	-6
Cc1cnc(-c2csc3ccccc23)nc1Nc1ccc(N2CCOCC2)cc1	1	-14	14	5.0*	-1	-9
N#Cc1ccc(/C=N/NC(=O)c2ccccc2O)cc1	0	-14	7	-1	·	·
CN(Cc1cccc(C(=O)NCCCCCCNS(=O)(=O)c2cccc3c(N(C)C)cccc23)c1)C(=O)Nc1ccc(-c2cn[nH]c2)cc1	3.1*	21	19	5.7*	0	9
CC[C@@H](c1ccccc1)n1c(=O)n2n(c1=O)[C@H]1[C@H](O)[C@@H]3O[C@@H]3/C(=N\OCC(C)C)[C@H]1CC2	0	·	-7	0	·	·
CCN(Cc1ccccc1)S(=O)(=O)c1cc(Br)cc2c1N(C(C)=O)CC2	0	7	11	1	·	·
O=C1CC(c2c[nH]c3ccccc23)C(=O)N1c1ccc2ccccc2c1 (stereo not given)	0	5	20	0	·	·
CC(C)Cn1c(CN2CCN(c3ccc(F)cc3)CC2)nc2c1c(=O)n(C)c(=O)n2C	0	2	11	10*	1	6
Cc1ccc(S(=O)(=O)N2CCCC(N3CCOCC3)C2)s1 (stereo not given)	0	-2	5	6.3*	0	4
SMILES	FBW7 activator	TEAD-YAP inh	MITF primary	GPR151 ag	GPR151 conf act	GPR119 ag
CCc1ccc(CN2CCN(S(C)(=O)=O)CC2)cc1	0	16	41	1	·	·
COc1ccc(CCN2C(=O)C3C(C(=O)Nc4cccc(Cl)c4)C4C=CC3(O4)C2C(=O)NC2CCCC(C)C2C)cc1OC (stereo not given)	0	-3	-6	-1	·	·
CCOC(=O)CSc1nc2ccccc2c(=O)n1Cc1ccccc1OC	0	6	7	5.2*	0	1
CCS(=O)(=O)N1CCN=C1SCc1cccc([N+](=O)[O-])c1	0	6	34	0	·	·
Cc1nc(NC2=NCN(Cc3cccnc3)CN2)nc2ccccc12	0	4	13	7.7*	0	3
COc1ccccc1C1CN(CC(=O)N(C)C(C)c2nccs2)Cc2ccccc2O1 (stereo not given)	0	-2	-7	-1	·	·
Cc1c(C(=O)OCC(=O)c2ccc(Cl)cc2)cccc1[N+](=O)[O-]	0	-8	13	0	·	·
CCC(C(=O)Nc1ccc(F)cc1)n1c2ccccc2c2nc(=O)cc(C)n21 (stereo not given)	0	5	11	5.3*	0	0
COc1ccccc1N=C1SC(CC(=O)Nc2cccc([N+](=O)[O-])c2)C(=O)N1C (stereo not given)	0	-6	-3	14*	-1	-7
Cc1cc(N(CC(=O)Nc2ccc(CC#N)cc2)S(C)(=O)=O)ccc1Br	0	-7	-1	3	·	·
O=C(O)/C=C/c1ccc(O)c(O)c1	0	-5	46	0	·	·
CCOC(=O)c1ccccc1NC(=O)CN(c1ccc(Cl)c(Cl)c1)S(C)(=O)=O	0	6	21	18*	-1	-14
COc1ccccc1NC(=O)Cn1cnc2sc(C(=O)Nc3cccc(C(F)(F)F)c3)c(C)c2c1=O	0	1	-5	-1	·	·
O=C(NC1CCCC1)C(c1ccncc1)N(C(=O)NCc1cccs1)c1ccncc1 (stereo not given)	0	-12	-11	10*	0	2
O=C(c1cc(Cl)ccc1Cl)N(CCn1cccn1)c1nc2c(F)cccc2s1	0	-8	0	6.1*	0	0
c1cncc(Nc2nc3ncnc(Nc4ccc(N5CCOCC5)cc4)c3[nH]2)c1	0	25	3	-2	·	·
COc1ccc(C(=O)OCCCOC(=O)c2ccc(OC)cc2OC)c(OC)c1	0	-21	24	5.9*	1	8
COC(CN1C(=O)C(=O)/C(=C(\O)c2ccccc2)C1c1ccccc1)OC (stereo not given)	0	7	-1	1	·	·
CC(=O)Nc1cccc(NC(C)=C(C#N)C#N)c1	0	2	-2	5.2*	1	3
CC(=O)c1cccc(-c2cc(NCc3nc4ccccc4[nH]3)nc(N)n2)c1	0	-7	-3	-1	·	·
COc1ccc(C(=O)N/N=C(/C)c2ccc(OC)cc2OC)cc1	0	-31	4	1	·	·
CCN1/C(=C/C(=C/c2sc3ccc(Cl)cc3[n+]2CC)C2CC2)Sc2ccc(Cl)cc21	0	30	37	-2	·	·
